From PubChem BioAssay (NCI) come the findings set out here.

Compounds without any hit were thinned out: in the full panel of roughly 83,000, 20% have a hit.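 Treatment: one concentration, 48 hours, 96-well format. Scoring: percent growth, with anything below 10 considered active.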 Unmarked numbers belong to inactive results. The source made the active and inactive calls.

The test system of this assay is MDA-MB-468 breast. Nature of the assay: NCI-60 one-dose screen, 48 h (100 = growth as untreated, 0 = no growth, -100 = all killed). The settings on record: 10 µM unless noted.
For the molecule `O=C(O)CNC(=O)C1(N2C(=O)c3ccccc3C2=O)CCCC1`, the growth was 98.1%. With `CN1CCC(OC2c3ccccc3CCc3ccccc32)CC1`, the growth is 89.6%. To `c1ccc(Cn2cc(-c3nc4ccccc4s3)c3cccnc32)cc1` belongs 99.4%. As for `CCN(CC)c1ccc2cc(C(=O)NCCOCCOCCOCCn3cc(CCC(=O)Nc4ccc(C(=O)c5ccc(NC(=O)OC(C)(C)C)cc5)cc4)nn3)c(=O)oc2c1`, the figure is 51.3%; as for `O=C(CCNCc1ccccc1)c1ccccc1`, 98.2%; as for `CN(CCC(=O)/C(=C\c1ccccc1)c1ccc(Cl)cc1)Cc1ccccc1`, -35.2% (active). To `C#C[C@]1(O)CC[C@H]2[C@@H]3CC=C4c5sc(-c6ccc(F)cn6)nc5CC[C@]4(C)[C@H]3CC[C@@]21C` belongs 43.4%; to `C=C1C(=O)O[C@H]2[C@H]1CC/C(COC(=O)NCCc1cccc(OC)c1)=C\CC[C@@]1(C)O[C@@H]21`, 18.9%; to `N#Cc1c2ncccc2c2nnc3cc(Cl)c(Cl)cc3n12`, 21.7%. On to `Cc1ccc(-c2nc3ccccn3c2/C=C2/C(=O)Nc3cc(Cl)ccc32)cc1`, for which the growth is 67%. As for `Cc1sc2ncnc(Sc3nc4ccccc4[nH]3)c2c1C`, the figure is -86.6% (active); as for `CCn1c(SC)nnc1-c1cc2c([nH]c3ccccc32)c(-c2cccc(O)c2)n1`, -12.6% (active). As for `Cc1cc(C)c(N2C(=O)CC(Sc3ccccc3N)C2=O)c(C)c1` (stereo not given), the figure is 45.6%.

Consider `C/C(=N\NC(=O)c1ccccc1O)c1cccc(/C(C)=N/NC(=O)c2ccccc2O)n1`, for which the growth was 23.9%. As to `Cc1ccc(S(=O)(=O)N/N=C\c2cc(Cl)ccc2O)cc1`, the growth was 68.4%. On to `CCOc1ccccc1/C=N\N=C(\N)N/N=C/c1ccccc1OCC`, for which the growth is -8.3% (active).

`Nc1ncnc2c1ncn2C1OC(COC(c2ccccc2)(c2ccccc2)c2ccccc2)C(O)C1O` (stereo not given): the growth is 89%. With `NC(N)=Nc1ccc(Oc2cccc(Nc3ccc(Br)c(C(F)(F)F)c3)c2)cc1`, the growth is -10.6% (active). On to `O=C(CCl)n1nnnc1Cc1ccccc1`, for which the growth is 101%. For `CN1C(=O)N(C)C2NC(N/N=C/c3ccccc3)=NC21` (stereo not given), the growth was 95.9%. As for `C[C@H]1[C@H]2C3=CC[C@@H]4[C@@]5(C)C/C(=C/c6ccco6)C(=O)C(C)(C)[C@@H]5CC[C@@]4(C)[C@]3(C)CC[C@@]2(C(=O)N2CCOCC2)CC[C@@H]1C`, the figure is 59.5%; as for `Cn1c(O)c(N=NC(=O)c2cc(-c3ccccc3)on2)c2ccccc21`, 107%; as for `CCN(CC)CC#CCOC(=O)[C@]1(C)CCC[C@]2(C)c3ccc(C(C)C)cc3CC[C@@H]12`, 65.3%. With `C[C@@H]1CN(c2ccc3ncc(C#Cc4cncc(C(=O)Nc5ccc(CN6CCN(C)CC6)c(C(F)(F)F)c5)c4)n3n2)C[C@H](C)O1`, the growth was -76.7% (active).

Take `CC(=O)NC(C)(C)C(=O)N[C@@H](C)C(=O)NC(C)(C)C(=O)N[C@@H](C)C(=O)NC(C)(C)C(=O)N[C@@H](C)C(=O)N[C@@H](CCC(N)=O)C(=O)NC(C)(C)C(=O)N[C@H](C(=O)NC(C)(C)C(=O)NCC(=O)N[C@@H](CC(C)C)C(=O)NC(C)(C)C(=O)N1CCC[C@H]1C(=O)N[C@H](C(=O)NC(C)(C)C(=O)NC(C)(C)C(=O)N[C@@H](CCC(N)=O)C(=O)N[C@@H](CCC(N)=O)C(=O)N[C@H](CO)CC1CCCCC1)C(C)C)C(C)C`: the growth is 3.04% [5 µM] (active).

`COc1ccc(-c2ccc(-c3ccc(C(=N)N)cc3)s2)cc1Cl`: the growth is -65% (active). As for `O=C1c2ccccc2C(=O)c2c1ccc(C(Br)Br)c2Cl`, the growth was -12.6% (active). As for `CCCNCCC(C)=O`, the figure is 127%; as for `CCC(c1ccccc1)C(CC)c1ccc(O)c(O)c1` (stereo not given), 90.9%.

Regarding `COc1cc(-c2nn3c(/C=C4/C(=O)Nc5ccccc54)c(-c4ccc(C)cc4)nc3s2)cc(OC)c1OC`, the growth is 41%. To `Fc1ccc(Cc2ccc(F)cc2)cc1` belongs 104%. As for `N#Cc1c(-c2ccc(Cl)cc2)n(O)c2ccccc12`, the figure is -3.01% (active).

Consider `CCn1cc(C(=O)NNC(=S)Nc2ccc(C)cc2)c(=O)c2ccc(C)nc21`, for which the growth is 88%. Regarding `CN(O)c1nc(N(C)O)nc(N2CCOCC2)n1`, the growth is -6.58% (active). `Nc1nc2c(c3ncccc13)C(c1cccc(Cl)c1)Cc1ncccc1-2` (stereo not given): the growth was 26.6%.

`CCCCN1CCN(c2ccc3nc(-c4ccc5nc(-c6ccc(OCC)cc6)[nH]c5c4)[nH]c3c2)CC1`: the growth is 67.3%. On to `CC(=O)N1N=C(c2ccc(C(F)(F)F)c(F)c2)CC1c1[nH]c(C)c(C(=O)NCC(F)(F)F)c1C` (stereo not given), for which the growth was 78.5%.

Regarding `Fc1ccccc1-c1cnn2cc(-c3ccccc3)cnc12`, the growth is 124%.

On to `CN(C)CCSC1=Nc2ccc(Cl)cc2C(c2ccccc2Cl)N(C)C1` (stereo not given), for which the growth is 58.4%.

With `C=C(C)[C@@H]1CC[C@]2(CO)CC[C@]3(C)[C@H](CC[C@@H]4[C@@]5(C)CCCNC(C)(C)[C@@H]5CC[C@]43C)[C@@H]12`, the growth is 11.7%.
